Calls of active or inactive are those of the source. How the source made its calls: active means hit-call score of the fitted dose curve at least 0.9, where 1 is the maximum; inactive means score below 0.9.

As a reminder, the AC50 is the concentration giving half of the maximal activity seen.

human Tachykinin Receptor NK1 Agonism, TACR1 (gene 6869), sequence (P25103 whole entry, looked up): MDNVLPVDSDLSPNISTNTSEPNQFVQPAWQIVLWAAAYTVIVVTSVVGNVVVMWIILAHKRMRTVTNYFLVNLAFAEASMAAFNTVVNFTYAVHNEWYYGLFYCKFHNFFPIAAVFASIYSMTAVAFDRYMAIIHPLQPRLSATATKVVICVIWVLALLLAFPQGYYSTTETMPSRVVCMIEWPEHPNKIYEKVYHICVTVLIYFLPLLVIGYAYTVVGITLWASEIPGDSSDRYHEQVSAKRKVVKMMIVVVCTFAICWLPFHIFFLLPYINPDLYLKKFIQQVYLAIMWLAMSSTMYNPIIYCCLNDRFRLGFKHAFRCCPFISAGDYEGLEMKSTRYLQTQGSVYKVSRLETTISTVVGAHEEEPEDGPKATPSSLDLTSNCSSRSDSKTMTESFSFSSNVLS

In the experiment the target is human Tachykinin Receptor NK1 Agonism, TACR1 (gene 6869) (UniProt P25103). Nature of the experiment: ERF_TW_GPCR_hTACR1: Eurofins (ERF) G Protein-Coupled Receptor (GPCR) Radioligand Binding LeadHunter Assay for human Tachykinin Receptor NK1 Agonism. As to the method:
ERF_TW_GPCR_hTACR1 is a biochemical, single-readout assay that uses extracted gene-proteins in a cell-free assay. Measurements were taken 1.5 hour after chemical dosing in a 96-well plate. See NK1 Human Tachykinin GPCR Binding (Agonist Radioligand) Assay, Panlabs.ERF_TW_GPCR_hTACR1 is an assay component calculated from the ERF_TW_GPCR_hTACR1 assay. It is designed to measure radioligand binding using a type of binding reporter as detected by scintillation counting with radiometry technology.Data from the assay component ERF_TW_GPCR_hTACR1 was analyzed at the assay endpoint, ERF_TW_GPCR_hTACR1, in the positive analysis fitting direction relative to DMSO as the negative control and baseline of activity. Using a type of binding reporter, gain-of-signal activity can be used to understand changes in radioligand binding as they relate to gene TACR1. To generalize the intended target to other relatable targets, this assay endpoint is annotated to the gpcr intended target family, where the subfamily is tachykinin.
Human recombinant neurokinin NK1 receptors expressed in CHO cells are used in modified Tris-HCL buffer pH 7.4. A 36 ug aliquot is incubated with 0.8 nM [3H]Substance P for 90 minutes at 4C. Non-specific binding is estimated in the presence of 10 uM L-703,606. Receptors are filtered and washed, the filters are then counted to determine [3H]Substance P specifically bound. […]
In the case of `CCCCC[C@H](O)CC(=O)CCc1ccc(O)c(OC)c1`, the call was inactive.

With `COc1cc(CCC(=O)CC(=O)CCc2ccc(O)c(OC)c2)ccc1O`, the AC50 is 5 µM (active).
